Results reported in PubChem BioAssay AID1159580 (chemical genetic matrix, 2015).
Where “and” joins values, the source holds several entries; their conditions need not be identical. Equal entries are not always repeated. Among all 5,500 compounds or so, about 2,000 (36%) were called active. Inconclusive results (about 18%) are left out. Cut-off read from the data, not from the text of the source: active = normalized growth mostly below about 0.91 (no sharp cut-off); inconclusive = no clear call, values can overlap the other calls; inactive = mostly above about 0.92. This is one part of the list.

Experiment: chemical genetic growth profiling, strain panel (AID 1159580);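 note: tested at 20 µM; growth read once vehicle control cultures reached saturation at 30 °C; 1 = growth at the plate median or of vehicle wells; lower values mean less growth of the strain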
Conditions: S. cerevisiae deletion strains, growth OD

Measured: normalized growth

CCOC(=O)c1c(C)cc(O)cc1O
0.787 (active) and 0.917 (inactive): locus YJL095W, strain BCK1, stronger effect = lower value
inactive: locus YAL021C, strain ccr4, stronger effect = lower value 0.924 | locus YAL026C, strain drs2, stronger effect = lower value 0.946 | locus YBL061C, strain skt5, stronger effect = lower value 0.94 | locus YBR021W, strain FUR4, stronger effect = lower value 1.01 | locus YBR023C, strain chs3, stronger effect = lower value 0.922 | locus YBR171W, strain sec66, stronger effect = lower value 0.904 | locus YBR229C, strain ROT2, stronger effect = lower value 0.941 | locus YBR279W, strain paf1, stronger effect = lower value 0.947 | locus YCL016C, strain dcc1, stronger effect = lower value 0.921 | locus YCL029C, strain bik1, stronger effect = lower value 0.92 | locus YCL069W, strain vba3, stronger effect = lower value 0.939 | locus YCR088W, strain abp1, stronger effect = lower value 0.934 | locus YDL005C, strain med2, stronger effect = lower value 0.921 | locus YDL035C, strain GPR1, stronger effect = lower value 0.973 | locus YDL040C, strain nat1, stronger effect = lower value 0.94 | locus YDL074C, strain BRE1, stronger effect = lower value 0.923 | locus YDL101C, strain DUN1, stronger effect = lower value 0.917 | locus YDR069C, strain doa4, stronger effect = lower value 0.916 | locus YDR137W, strain rgp1, stronger effect = lower value 0.905 | locus YDR159W, strain sac3, stronger effect = lower value 0.887 | locus YDR162C, strain NBP2, stronger effect = lower value 0.87 | locus YDR195W, strain ref2 0.981 | locus YDR297W, strain sur2, stronger effect = lower value 0.93 | locus YDR334W, strain swr1, stronger effect = lower value 0.922 | locus YDR335W, strain msn5, stronger effect = lower value 0.935 | locus YDR392W, strain spt3, stronger effect = lower value 0.831 | locus YEL003W, strain gim4, stronger effect = lower value 0.947 | locus YEL037C, strain rad23, stronger effect = lower value 0.937 | locus YEL061C, strain CIN8 (second series), stronger effect = lower value 0.937 | locus YER016W, strain bim1, stronger effect = lower value 0.946 | locus YER111C, strain swi4, stronger effect = lower value 0.937 | locus YER155C, strain BEM2, stronger effect = lower value 0.927 | locus YER167W, strain BCK2, stronger effect = lower value 0.941 | locus YFR010W, strain ubp6, stronger effect = lower value 0.92 | locus YGL167C, strain pmr1, stronger effect = lower value 0.922 | locus YGL173C, strain kem1, stronger effect = lower value 0.928 | locus YGL227W, strain vid30, stronger effect = lower value 0.937 | locus YGL253W, strain hxk2, stronger effect = lower value 0.918 | locus YGR252W, strain gcn5, stronger effect = lower value 0.937 | locus YHR013C, strain ard1, stronger effect = lower value 0.941 | locus YHR030C, strain SLT2, stronger effect = lower value 0.93 | locus YHR079C, strain IRE1, stronger effect = lower value 0.918 | locus YHR129C, strain ARP1, stronger effect = lower value 0.924 | locus YIL066C, strain RNR3, stronger effect = lower value 0.951 | locus YIL073C, strain SPO22, stronger effect = lower value 0.888 | locus YIL125W, strain kgd1, stronger effect = lower value 0.945 | locus YJL092W, strain hpr5, stronger effect = lower value 0.923 | locus YJL115W, strain asf1, stronger effect = lower value 0.939 | locus YJL129C, strain trk1, stronger effect = lower value 0.929 | locus YJL134W, strain LCB3, stronger effect = lower value 0.931 | locus YJL154C, strain vps35, stronger effect = lower value 0.922 | locus YJL166W, strain qcr8, stronger effect = lower value 0.908 | locus YJL187C, strain SWE1 (second series), stronger effect = lower value 0.878 | locus YJL187C, strain SWE1, stronger effect = lower value 0.931 | locus YJR043C, strain POL32, stronger effect = lower value 0.965 | locus YJR066W, strain TOR1, stronger effect = lower value 0.853 | locus YKL009W, strain mrt4, stronger effect = lower value 0.924 | locus YKL160W, strain elf1, stronger effect = lower value 0.911 | locus YKR026C, strain gcn3, stronger effect = lower value 0.929 | locus YKR091W, strain srl3, stronger effect = lower value 0.942 | locus YLL001W, strain dnm1, stronger effect = lower value 0.919 | locus YLL026W, stronger effect = lower value 0.935 | locus YLR027C, strain aat2, stronger effect = lower value 0.93 | locus YLR058C, strain SHM2, stronger effect = lower value 0.906 | locus YLR102C, strain apc9, stronger effect = lower value 0.941 | locus YLR113W, strain HOG1, stronger effect = lower value 0.925 | locus YLR221C, strain rsa3, stronger effect = lower value 0.931 | locus YLR262C, strain YPT6 (second series), stronger effect = lower value 0.857 | locus YLR268W, strain sec22, stronger effect = lower value 0.964 | locus YLR320W, strain mms22, stronger effect = lower value 0.916 | locus YLR342W, strain FKS1, stronger effect = lower value 0.941 | locus YLR357W, strain rsc2, stronger effect = lower value 0.909 | locus YLR384C, strain iki3, stronger effect = lower value 0.937 | locus YML120C, strain ndi1, stronger effect = lower value 0.926 | locus YMR058W, strain fet3, stronger effect = lower value 0.914 | locus YMR125W, strain sto1, stronger effect = lower value 0.907 | locus YMR129W, stronger effect = lower value 0.949 | locus YMR205C, strain PFK2, stronger effect = lower value 0.91 | locus YMR231W, strain pep5, stronger effect = lower value 0.984 | locus YMR307W, strain GAS1, stronger effect = lower value 1.06 | locus YNL067W, strain RPL9B, stronger effect = lower value 0.899 | locus YNL071W, strain lat1, stronger effect = lower value 0.926 | locus YNL128W, strain TEP1, stronger effect = lower value 0.933 | locus YNL153C, strain GIM3, stronger effect = lower value 0.9 | locus YNL183C, strain NPR1, stronger effect = lower value 0.869 | locus YNL209W, strain ssb2, stronger effect = lower value 0.97 | locus YNL298W, strain CLA4, stronger effect = lower value 0.953 | locus YNL322C, strain KRE1 (second series), stronger effect = lower value 0.935 | locus YNR049C, strain mso1, stronger effect = lower value 0.92 | locus YNR052C, strain pop2, stronger effect = lower value 0.949 | locus YOL006C, strain TOP1, stronger effect = lower value 0.578 | locus YOL012C, strain htz1 1.06 | locus YOR061W, strain CKA2, stronger effect = lower value 0.957 | locus YOR070C, strain gyp1, stronger effect = lower value 0.951 | locus YOR080W, strain dia2, stronger effect = lower value 0.942 | locus YOR083W, strain WHI5, stronger effect = lower value 0.89 | locus YOR136W, strain idh2, stronger effect = lower value 0.928 | locus YOR184W, strain ser1, stronger effect = lower value 0.915 | locus YOR231W, strain MKK1, stronger effect = lower value 0.905 | locus YOR290C, strain snf2, stronger effect = lower value 0.88 | locus YPL051W, strain arl3, stronger effect = lower value 0.956 | locus YPL055C, strain LGE1, stronger effect = lower value 0.922 | locus YPL106C, strain sse1, stronger effect = lower value 0.88 | locus YPL240C, strain hsp82, stronger effect = lower value 0.952 | locus YPL256C, strain CLN2, stronger effect = lower value 0.839
active: locus YAL030W, strain snc1, stronger effect = lower value 0.928 | locus YBR009C, strain hhf1, stronger effect = lower value 0.896 | locus YBR231C, strain swc5, stronger effect = lower value 0.897 | locus YCL011C, strain gbp2, stronger effect = lower value 0.891 | locus YDL134C, strain PPH21, stronger effect = lower value 0.874 | locus YDL185W, strain tfp1, stronger effect = lower value 0.896 | locus YDL192W, strain arf1, stronger effect = lower value 0.896 | locus YDR001C, strain nth1, stronger effect = lower value 0.909 | locus YDR101C, strain arx1, stronger effect = lower value 0.915 | locus YDR318W, strain mcm21, stronger effect = lower value 0.893 | locus YDR388W, stronger effect = lower value 0.916 | locus YDR502C, strain sam2, stronger effect = lower value 0.844 | locus YER015W, strain faa2, stronger effect = lower value 0.924 | locus YER110C, stronger effect = lower value 0.882 | locus YER155C, strain BEM2 (second series), stronger effect = lower value 0.857 | locus YGL078C, strain dbp3, stronger effect = lower value 0.912 | locus YGL086W, strain mad1, stronger effect = lower value 0.883 | locus YGL240W, strain doc1, stronger effect = lower value 0.887 | locus YGL248W, strain PDE1, stronger effect = lower value 0.877 | locus YGR135W, strain pre9, stronger effect = lower value 0.823 | locus YHR027C, strain rpn1, stronger effect = lower value 0.917 | locus YHR079C, strain IRE1 (second series), stronger effect = lower value 0.919 | locus YHR094C, strain hxt1, stronger effect = lower value 0.919 | locus YHR142W, strain chs7, stronger effect = lower value 0.866 | locus YHR200W, strain rpn10, stronger effect = lower value 0.864 | locus YIR030C, strain dcg1, stronger effect = lower value 0.913 | locus YJL095W, strain BCK1 (second series), stronger effect = lower value 0.917 | locus YJL164C, strain tpk1, stronger effect = lower value 0.903 | locus YJL168C, strain set2, stronger effect = lower value 0.931 | locus YKL068W, stronger effect = lower value 0.928 | locus YKL085W, strain MDH1 (second series), stronger effect = lower value 0.912 | locus YKL085W, strain MDH1, stronger effect = lower value 0.912 | locus YKR001C, strain vps1, stronger effect = lower value 0.732 | locus YLL041C, strain sdh2, stronger effect = lower value 0.917 | locus YLR039C, strain RIC1, stronger effect = lower value 0.604 | locus YLR258W, strain gsy2, stronger effect = lower value 0.906 | locus YLR262C, strain YPT6, stronger effect = lower value 0.556 | locus YLR330W, strain CHS5, stronger effect = lower value 0.876 | locus YLR370C, strain arc18, stronger effect = lower value 0.895 | locus YLR371W, strain rom2, stronger effect = lower value 0.767 | locus YLR418C, strain cdc73, stronger effect = lower value 0.758 | locus YML016C, strain PPZ1, stronger effect = lower value 0.888 | locus YML032C, strain rad52, stronger effect = lower value 0.897 | locus YML124C, strain tub3, stronger effect = lower value 0.911 | locus YMR078C, strain ctf18, stronger effect = lower value 0.881 | locus YMR223W, strain ubp8, stronger effect = lower value 0.898 | locus YNL233W, strain BNI4, stronger effect = lower value 0.788 | locus YNL248C, strain rpa49, stronger effect = lower value 0.872 | locus YNL250W, strain rad50, stronger effect = lower value 0.862 | locus YNL271C, strain bni1, stronger effect = lower value 0.906 | locus YNL307C, strain MCK1, stronger effect = lower value 0.846 | locus YOL147C, strain pex11, stronger effect = lower value 0.912 | locus YOR001W, strain rrp6, stronger effect = lower value 0.89 | locus YOR069W, strain VPS5, stronger effect = lower value 0.924 | locus YOR106W, strain vam3, stronger effect = lower value 0.855 | locus YOR144C, strain elg1, stronger effect = lower value 0.913 | locus YOR265W, strain rbl2, stronger effect = lower value 0.913 | locus YOR270C, strain vph1, stronger effect = lower value 0.721 | locus YOR316C, strain cot1, stronger effect = lower value 0.917 | locus YPL078C, strain atp4, stronger effect = lower value 0.887 | locus YPR119W, strain clb2, stronger effect = lower value 0.904 | locus YPR141C, strain kar3, stronger effect = lower value 0.901 | locus YPR163C, strain tif3, stronger effect = lower value 0.908 | locus YPR167C, strain met16, stronger effect = lower value 0.891 | strain wtn01, stronger effect = lower value 0.892
